# Reference: PubChem BioAssay (NCI)
# The panel holds about 83,000 compounds, 20% with a hit somewhere; the sample as a whole holds those more often.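 For each line, cells grew in 96-well plates with the test compound present at a single concentration for 48 hours.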 Values without a mark were called inactive. Activity calls are given as the source filed them. Rule for the calls: active = growth percent below 10; inactive = the rest.
# Tests used:
# Assay in all cases: NCI-60 one-dose screen, 48 h (100 = growth as untreated, 0 = no growth, -100 = all killed)
# Settings in all cases: 10 µM unless noted
# SK-MEL-2 melanoma = test system: SK-MEL-2 melanoma
# EKVX NSCLC = test system: EKVX NSCLC
# SN12C renal = test system: SN12C renal
# UO-31 renal = test system: UO-31 renal
# TK-10 renal = test system: TK-10 renal
# ACHN renal = test system: ACHN renal
# CAKI-1 renal = test system: CAKI-1 renal
# A498 renal = test system: A498 renal
# CCRF-CEM leukemia = test system: CCRF-CEM leukemia
# MOLT-4 leukemia = test system: MOLT-4 leukemia
SMILES,growth (SK-MEL-2 melanoma),growth (EKVX NSCLC),growth (SN12C renal),growth (UO-31 renal),growth (TK-10 renal),growth (ACHN renal),growth (CAKI-1 renal),growth (A498 renal),growth (CCRF-CEM leukemia),growth (MOLT-4 leukemia)
O=C1CSC(c2c(Cl)cccc2Cl)N1c1nc(Cl)cc(=O)[nH]1 (configuration not stated),78.3%,119%,108%,79.8%,161%,111%,117%,121%,67.3%,171%
COc1cc(C2CC(c3ccc(SC)cc3)=NN2C(C)=O)cc(OC)c1OC (configuration not stated),65.5%,74.5%,91.4%,71.2%,86.2%,89.3%,65.5%,68.1%,52.9%,43.2%
CN(C)CCN1CCN(c2ncccc2C2Nc3ccccc3-n3cccc32)CC1 (configuration not stated),124%,102%,101%,77.8%,103%,105%,85.4%,86.7%,102%,98.2%
Cc1nc(/N=C(\N)NC(=O)Nc2cccc(Cl)c2)sc1C,72%,68.3%,86.4%,84%,111%,78.4%,48.6%,42.4%,68.4%,58.4%
O=c1c2cc(F)ccc2sc2c(NCCN3CCOCC3)nc3ccccc3c12,110%,91.6%,72.8%,42%,79.2%,64.7%,33.2%,58.3%,57%,52.1%
O=c1cc(SCc2ccccc2)nc[nH]1,111%,94.9%,120%,103%,108%,108%,85.6%,113%,98.5%,89.4%
CN1CCN(c2ccc(-c3cnc4c(-c5csc6ccccc56)cnn4c3)cc2)CC1,-32.8% (active),22%,0.637% (active),-89.4% (active),-18.7% (active),-82.4% (active),-13.9% (active),-55.5% (active),16.8%,16.2%
Cc1cc(=O)oc2cc(OC(=O)CN3CCN(C)CC3)ccc12,106%,92.5%,96.6%,92.8%,109%,103%,85.8%,97.2%,98.7%,101%
O=C(O)CCC(=O)Nc1nnc(-c2ccccc2)s1,106%,95.3%,104%,106%,111%,109%,97.8%,98.9%,106%,111%
Cc1cccc2c(=O)c3c(sc12)c(NCc1ccccc1)nc1ccccc13,101%,89.7%,93.6%,66.5%,105%,90.9%,76.4%,72.4%,100%,92.1%
O=C(/C=C/c1sc(Cl)nc1Cl)c1ccc(F)cc1,95.5%,88.8%,45.1%,85.4%,103%,22.4%,88.2%,91.9%,37.5%,48.5%
Cc1ccc(C(=O)NN2C(=O)CSC2c2cccc([N+](=O)[O-])c2)cn1 (configuration not stated),100%,98.7%,96.6%,14.9%,98.3%,92.2%,79.5%,100%,90.8%,105%
Cc1nc2ccccc2n1CC1C(=O)NC(=O)NC1=O,120%,106%,104%,91.3%,107%,109%,104%,-34.3% (active),103%,98.1%
COc1cc(C(=O)c2cc(C)c3[nH]c4ccc(C)cc4c3c2C)cc(OC)c1OC,60.4%,44.1%,22.5%,24.9%,87.5%,26.4%,24.2%,-8.86% (active),14.2%,16.8%
Nc1nc(-c2cccc3ccccc23)cc2ccccc12,27.7%,46%,35.8%,19.6%,55.8%,36.6%,15.6%,-19.8% (active),29%,-3.33% (active)
CCC(C)(c1cc(C(C)(C)C)c(O)c(C(C)(C)C)c1)c1cc(C(C)(C)C)c(O)c(C(C)(C)C)c1,96.2%,107%,101%,92.2%,97.3%,101%,94.2%,101%,98.9%,100%
CN1CCN(c2ccc(-c3cc4c(Nc5ccc(F)c(Cl)c5)ncnn4c3)cc2)CC1,103%,83.5%,70.1%,82.7%,73.6%,44%,66.8%,61.9%,28.9%,34.2%
COc1c(C2CC(=O)Nc3c2c(C)nn3-c2nc3ccccc3[nH]2)cc2c(c1OC)OCO2 (configuration not stated),29.6%,58%,68.8%,45.4%,66.9%,55.8%,71.6%,22.6%,11.3%,-12.7% (active)
COc1cccc(-c2nc(-c3ccc(NS(=O)(=O)c4ccccc4)cc3)[nH]c2-c2ccnc(Br)c2)c1,10.5%,32.1%,28.4%,11.8%,46.3%,11.9%,18.3%,28.4%,18.9%,4.8% (active)
Cc1cccc(OCC(O)CN2CCN(c3ccc(Cl)cc3)CC2)c1 (configuration not stated),110%,115%,100%,82.4%,106%,108%,93.1%,100%,89%,97.1%
CN1CCN(Cc2ccc(NC(=O)c3cncc(C#Cc4cnccc4C#N)c3)cc2C(F)(F)F)CC1,52%,66.4%,60.5%,43.5%,108%,66.8%,54.8%,84.9%,59%,66.1%
Clc1ccc2c(c1)N(CCCN1CCCC1)c1ccccc1S2,74%,51.6%,15%,40.1%,82.9%,45%,56%,36.6%,36.3%,24.2%
COc1cccc(Cc2cc(-c3ccccc3)nn(CC(=O)c3ccccc3)c2=O)c1,85.4%,65.1%,59.3%,65.1%,72.1%,–,59.6%,52.1%,39.1%,22.7%
CCOC(=O)c1cn2ncnc(Oc3ccc(NC(=O)NCCN(C)C)c(Cl)c3)c2c1C,112%,79.3%,63.9%,62.1%,105%,84.5%,65.8%,57.5%,43.4%,53.9%
O=C(O)c1cn(C2CC2)c2cc(N3CCN(C(=O)Nc4nc(-c5ccccc5)cs4)CC3)c(F)cc2c1=O,-10.8% (active),37.5%,4.91% (active),5.5% (active),26.3%,25.2%,63.6%,-0.916% (active),23%,22.9%
COc1ccc(C(=O)N=Nc2c(O)n(C)c3ccccc23)cc1,114%,77%,94.5%,69.3%,146%,–,82.3%,99.5%,94.2%,99.9%
CCCCn1c(-c2ccc(C(=O)O/N=C(\N)c3ccc(OC)cc3)cc2)nc(-c2ccccc2)c1-c1ccccc1,52.6%,-79.2% (active),-62.7% (active),-93.7% (active),-78.8% (active),–,-46.3% (active),20.9%,-48.7% (active),-39.7% (active)
